Laboratory results as given in PubChem BioAssay AID1851 (National Center for Advancing Translational Sciences (NCATS), 2009).
Screen size: about 16,000 compounds; about 5,100 (32%) were called active. Not shown: some 25% with an inconclusive outcome. The list shows a part of the results. Values without a mark were called inactive. Calls come from the whole dose curve; as a rule, active = well fitted curve in the direction sought with a large enough effect; inconclusive = small, poorly fitted or top-dose-only effect, or effect the other way; inactive = no such curve, though single readings can be large or run the other way.
% is set by controls: 0 for no effect and ±100 for the full control effect.

These compounds were tested against Cytochrome P450 3A4 (Homo sapiens) (UniProt P08684) (assay: Cytochrome panel assay with activity outcomes). Settings: recombinant CYP, pro-luciferin dealkylation, luminescence, p450-cyp3a4; series mostly up to 57.1 µM; activity, negative = inhibition: at the top concentration.
Sequence of Cytochrome P450 3A4 (Homo sapiens) (P08684 whole entry, looked up): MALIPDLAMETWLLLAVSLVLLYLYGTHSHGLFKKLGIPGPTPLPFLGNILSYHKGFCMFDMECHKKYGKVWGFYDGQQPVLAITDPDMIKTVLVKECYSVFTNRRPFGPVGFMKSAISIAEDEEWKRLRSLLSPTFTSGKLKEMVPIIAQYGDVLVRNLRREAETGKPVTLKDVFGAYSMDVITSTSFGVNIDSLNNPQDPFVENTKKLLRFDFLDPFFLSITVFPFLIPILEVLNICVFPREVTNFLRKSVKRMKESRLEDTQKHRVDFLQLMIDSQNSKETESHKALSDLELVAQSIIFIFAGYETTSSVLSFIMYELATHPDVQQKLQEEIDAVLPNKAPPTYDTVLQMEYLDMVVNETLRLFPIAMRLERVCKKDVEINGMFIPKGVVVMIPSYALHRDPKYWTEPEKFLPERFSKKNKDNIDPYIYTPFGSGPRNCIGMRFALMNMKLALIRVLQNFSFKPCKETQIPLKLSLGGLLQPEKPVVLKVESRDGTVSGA
Work on COC(=O)c1[nH]c2cc(OC)ccc2c1NC(=O)CCN1CCSCC1 yielded an activity, negative = inhibition of 1.53% [at 2.29 µM].
COc1ccccc1CNC(=O)C/C(C)=N/NC(=O)Cc1ccccc1 was tested, and the AC50 was 7.94 µM (active).
With CN(C)c1ccc(-c2nc(-n3ccnc3)c3ccccc3n2)cc1 the AC50 was 0.631 µM (active).
Compound Cc1ccc(CNC(=O)Cn2c(=O)oc3ccccc32)o1 has an activity, negative = inhibition of 1.22% [at 11.4 µM].
In the case of COc1ccc(Cc2nnc(NC(=O)Cn3cnc4c3c(=O)n(C)c(=O)n4C)s2)cc1OC, the activity, negative = inhibition is reported as 4.73% [at 2.29 µM].
COc1ccc2[nH]cc(CCNc3cc(-c4ccoc4)ncn3)c2c1 was tested, and the AC50 was 10 µM (active).
O=S(=O)(O)[C@@H](CO)c1ccccc1 (tested in a mixture with another compound) was tested, and the activity, negative = inhibition was -1.16% [at 11.4 µM].
For CCOc1cc(NC(=O)c2ccccc2[N+](=O)[O-])c(OCC)cc1NC(=O)CC(C)C, the activity, negative = inhibition was 3.38% [at 2.29 µM].
COc1ccc(C(=O)N/N=C2/SCC(=O)N2Cc2ccc3c(c2)OCO3)cc1OC was tested, and the AC50 was 1.12 µM (active).
For CCOC(=O)c1[nH]c2cc3c(cc2c1NC(=O)CN1CCC2(CC1)OCCO2)OCO3, the “activity, negative = inhibition” value was 14.9%.
Compound O=C(O)/C=C(/C(=O)O)[C@]12CCN3CC4=CCO[C@@H]5CC(=O)N[C@@H]1[C@H]5[C@H]4C[C@H]32 has an activity, negative = inhibition of 2.64% [at 11.4 µM].
With COCCN1C(=O)C(=O)/C(=C(/O)c2cccc(OC)c2)C1c1ccco1 (stereo unspecified) the “activity, negative = inhibition” value was -0.898%.
In the case of c1ccc(CNc2ncnc3ccc(-c4cccnc4)cc23)cc1, the AC50 is reported as 1.26 µM (active).
CN(C)C(=C(C#N)C#N)N1CCN(c2ccc(Cl)c(Cl)c2)CC1 was tested, and the AC50 was 8.91 µM (active).
In the case of CN1CCN(c2nc3cc(C(F)(F)F)ccc3n3cccc23)CC1, the “activity, negative = inhibition” value is reported as -28%.
CC(C)CNC(=O)c1nc(-c2ccccc2)n(-c2ccccc2)n1 was tested, and the “activity, negative = inhibition” value was -3.69%.
For N#C/C(=C/c1ccc(N2CCCC2)c([N+](=O)[O-])c1)c1nc2ccccc2[nH]1, the AC50 was 2.82 µM (active).
Nc1c(OCC(=O)O)ccc2cc(S(=O)(=O)O)ccc12 showed an activity, negative = inhibition of -9.68% [at 11.4 µM].
In the case of COc1c(F)c(F)c(C(=O)O)c(Nc2ccc(C)cc2)c1F, the “activity, negative = inhibition” value is reported as -28.2%.
In the case of CN1CCN(C(=O)c2ccc(-n3cccc3)cc2)CC1, the “activity, negative = inhibition” value is reported as -11.5%.
CCCC(=O)Nc1nc(C(=O)OCC)cs1 was tested, and the AC50 was “inactive”.
For CC(N)=O, the “activity, negative = inhibition” value was -7.41%.
For COc1ccc(C2C(=O)N(CCc3ccccc3)CC(=O)N2C2CCCC2)cc1 (stereo unspecified), the AC50 was 6.31 µM (active).
In the case of COc1cc(OC)c(NC(=S)Nc2cccc(C(C)=O)c2)cc1Cl, the AC50 is reported as 5.01 µM (active).
In the case of CCOC(=O)c1cc(-c2ccccc2)sc1NC(=O)C(C)(C)C, the “activity, negative = inhibition” value is reported as 2.53%.
With O=C(Nc1ccccc1)N1CCC2(CCNCC2)CC1 the “activity, negative = inhibition” value was 28.2%.
CC(Sc1ccc2c(c1)OCCO2)C(=O)Nc1ncc(Cl)cc1Cl (stereo unspecified) was tested, and the AC50 was 14.1 µM (active).
COc1ccc([C@H](O)c2ccccn2)cc1 was tested, and the activity, negative = inhibition was -5.07% [at 11.4 µM].
CC/C=C\CC[C@H](O)C1=CCCCC1=O was tested, and the activity, negative = inhibition was -12.1% [at 11.4 µM].
CCOC(=O)N1CCN(S(=O)(=O)Cc2ccccc2)CC1 was tested, and the “activity, negative = inhibition” value was -5.12%.
In the case of Cn1ncc2c(NCCc3ccccc3)nc(Cl)nc21, the AC50 is reported as 2 µM (active).
In the case of N[C@@H](C(=O)O)c1cc(O)ccc1Cl, the AC50 is reported as 15.8 µM (active).
For O=[N+]([O-])c1cccc(-c2nc(-c3ccncc3)no2)c1, the AC50 was 0.562 µM (active).
COc1ccc(CNc2cc(-c3cccc(NS(C)(=O)=O)c3)ncn2)c(OC)c1 was tested, and the AC50 was 2.51 µM (active).
For CN(C)c1ncc2nc(-c3ccccc3)c(=O)n(CCc3ccccc3)c2n1, the “activity, negative = inhibition” value was -9.74%.
In the case of C/C(=N\Nc1nnc(C)c(=O)[nH]1)C(=O)O, the “activity, negative = inhibition” value is reported as -10%.
For NC(=O)CNC(=O)[C@@H]1CC2(CC(c3cccc([N+](=O)[O-])c3)=NO2)CN1C(=O)c1ccccc1 (stereo partly specified), the “activity, negative = inhibition” value was 8.44% [at 2.29 µM].
In the case of N#C/C(=C\c1ccc(O)c(O)c1)C(=O)NCc1ccccc1, the AC50 is reported as 15.8 µM (active).
With Cc1cnc(NC(=O)CSc2ccc(Cl)cc2)s1 the AC50 was 15.8 µM (active).
For COC(=O)c1c(-c2ccccc2)csc1NC(=O)CSc1ncnc2sc(C)c(C)c12, the AC50 was 8.91 µM (active).
O=C1CC[C@H](NC(=O)c2ccccc2)C(=O)N1 was tested, and the activity, negative = inhibition was -12.3% [at 11.4 µM].
In the case of CCN(CC)Cc1c(O)c(Cl)cc2c3c(c(=O)oc12)CCCC3, the “activity, negative = inhibition” value is reported as -27.4%.
CCC1(C)Nc2ccccc2C(=O)N1O (stereo unspecified) was tested, and the AC50 was “inactive”.
CC(=O)OCC1=C(C(=O)O)N2C(=O)[C@@H](NC(=O)Cc3cccs3)[C@@H]2SC1 was tested, and the activity, negative = inhibition was 2.84% [at 25.6 µM].
For COc1ccc(CNc2ccnc(-c3ccccc3OC)n2)c(OC)c1, the AC50 was 6.31 µM (active).
In the case of CCOc1ncccc1C(=O)OCC(=O)Nc1cc(C)ccc1C, the activity, negative = inhibition is reported as 0.451% [at 2.29 µM].
In the case of CN(Cc1ccco1)c1ncncc1-c1ccc2c(c1)OCO2, the AC50 is reported as 1.26 µM (active).
Work on O=C(O)CSSCC(=O)O yielded an activity, negative = inhibition of -6.12% [at 11.4 µM].
CCOC(=O)CSc1n[nH]c(NC(=O)c2cccc(C(F)(F)F)c2)n1 was tested, and the “activity, negative = inhibition” value was -5.41%.
For O=c1nc2ccccc2c2n1CC(CN1CCN(c3cccc(Cl)c3)CC1)N2 (stereo unspecified), the “activity, negative = inhibition” value was 15.2%.
CN1C(C(=O)Nc2ccccn2)=C(O)c2sccc2S1(=O)=O showed an activity, negative = inhibition of -6.16% [at 25.6 µM].
With COc1nc(/C(N)=N/O)nc(N2CCCCC2)n1 the “activity, negative = inhibition” value was -1.23%.
With Cc1nc(-c2cccnc2)sc1C(=O)Nc1ccc(F)cc1F the AC50 was 15.8 µM (active).
Cc1ccc(S(=O)(=O)N(CC(=O)NCCC2=CCCCC2)Cc2ccccc2F)cc1 was tested, and the activity, negative = inhibition was -9.36% [at 2.29 µM].
Compound CCOC(=O)Nc1nc(-c2ccccc2)c(C)s1 has an activity, negative = inhibition of -11.6% [at 11.4 µM].
In the case of NCCSS(=O)(=O)CCN, the activity, negative = inhibition is reported as 5.43% [at 11.4 µM].
COc1ccc(S(=O)(=O)N2CC3C4C=CC(C4)C3C2)cc1 (stereo unspecified) was tested, and the AC50 was 14.1 µM (active).
COCCn1c(=O)c(C)nc2cnc(N3CCNCC3)nc21 was tested, and the “activity, negative = inhibition” value was -23.2%.
With N#Cc1cccc(-c2cc(NCc3cccnc3)ncn2)c1 the AC50 was 2.51 µM (active).
For CCN(CC)c1ccc(/C=C/c2nc3ccccc3s2)cc1, the AC50 was 11.2 µM (active).
With Cc1c(Br)c([N+](=O)[O-])nn1CC(=O)NCc1cccs1 the activity, negative = inhibition was -4.17% [at 2.29 µM].
COc1ncc2nc(-c3cccs3)c(=O)n(-c3ccccc3)c2n1 was tested, and the “activity, negative = inhibition” value was -29.3%.
CC(=O)Nc1ccc(C#Cc2ccc(NC(C)=O)cc2)cc1 was tested, and the AC50 was “inactive”.
CCc1cccc(N(C)C(N)=Nc2cccc3ccccc23)c1 was tested, and the “activity, negative = inhibition” value was -18%.
For COC(=O)c1c(-n2c(C)cc(C=O)c2C)sc2c1CCCC2, the AC50 was 7.08 µM (active).
For COc1ccccc1-c1c(C)oc2c(CN3CCN(CCO)CC3)c(O)ccc2c1=O, the “activity, negative = inhibition” value was 3.63%.
O=C1[C@H]2CCn3c(=O)n(-c4ccccc4)c(=O)n3[C@H]2[C@H](O)[C@H]2O[C@@H]12 gave an activity, negative = inhibition of -11.9% [at 11.4 µM].
In the case of Cc1sc(NC(=O)c2ccco2)c(C(c2cccnc2)N2CCN(C)CC2)c1C (stereo unspecified), the activity, negative = inhibition is reported as -28.9% [at 2.29 µM].
In the case of Cc1ccc(CNCC(O)(c2ccc(F)cc2)c2ccc(F)cc2)cc1, the AC50 is reported as 2.24 µM (active).
In the case of CCNC(=S)N1CCC(NC(=O)C2CCCCC2)CC1, the AC50 is reported as 14.1 µM (active).
For COc1ccc2c(c1)c(CC(=O)OCC(=O)O)c(C)n2C(=O)c1ccc(Cl)cc1, the “activity, negative = inhibition” value was -11.9% [at 25.6 µM].
With O=c1[nH]c2cc3c(cc2cc1CN(CCCO)Cc1nnnn1Cc1ccc(F)cc1)OCO3 the AC50 was 3.16 µM (active).
COCCn1c(=O)c(-c2cn(C)c3ccccc23)nc2cncnc21 was tested, and the AC50 was 3.16 µM (active).
With COc1cccc(C(=O)Nc2ccc(-c3nnc(-c4ccco4)o3)cc2)c1 the AC50 was 4.47 µM (active).
With CC(=O)NS(=O)(=O)c1ccc(NC(=S)NC(=O)C(C)(C)C)cc1 the “activity, negative = inhibition” value was 3.17%.
CCCc1cc(=O)[nH]c(=S)[nH]1 showed an activity, negative = inhibition of -10.8% [at 25.6 µM].
Cc1ccc(S(=O)(=O)N[C@H]2COC(=O)C/C=C\[C@@H](C)[C@H](NS(=O)(=O)c3ccc(C)cc3)COC(=O)C/C=C\[C@H]2C)cc1 was tested, and the AC50 was 3.16 µM (active).
COc1ccc(CCCC(=O)NC2CCCCC2)cc1 was tested, and the AC50 was 20 µM (active).
With CCCCOC(=O)c1cc2c(cn1)[nH]c1ccccc12 the AC50 was 25.1 µM (active).
For Cc1ncc2c(c1O)COP(=O)(O)OC2, the “activity, negative = inhibition” value was 2.6%.
In the case of COc1cc(CC(=O)O)c(C(C)=O)cc1OC, the “activity, negative = inhibition” value is reported as 18.7%.
For CCOc1ccc(NC(=S)N(Cc2ccc(Cl)cc2)Cc2ccco2)cc1, the AC50 was 3.55 µM (active).
With Cc1ccc2[nH]c(-c3ccccc3)c(CN(C)C)c(=O)c2c1 the “activity, negative = inhibition” value was 9.06% [at 2.29 µM].
In the case of CCOC(=O)C1CN(S(=O)(=O)c2cccc(C(F)(F)F)c2)c2cc(CC(=O)OC)ccc2O1 (stereo unspecified), the AC50 is reported as 5.01 µM (active).
With CCCCN1C(=O)CN(CCc2ccccc2)C(=O)C1c1ccc(OC)cc1 (stereo unspecified) the AC50 was 7.94 µM (active).
CC1=C[N+](=O)c2ccccc2[N+]1=O gave an activity, negative = inhibition of -3.77% [at 11.4 µM].
With COc1ccccc1-c1cc(NCc2cccc(C)c2)ncn1 the AC50 was 6.31 µM (active).
Work on O=C1C2[C@@H](c3ccccc3)N[C@@H](c3ccccc3)C1[C@H](c1ccccc1)N[C@H]2c1ccccc1 yielded an activity, negative = inhibition of 5.64% [at 11.4 µM].
c1ccc(Nc2nc(-c3ccc4c(c3)OCO4)nc3ccccc23)cc1 was tested, and the AC50 was 5.01 µM (active).
In the case of Cc1ccc(Nc2nc(Cl)nc(N(C)C#N)n2)cc1, the AC50 is reported as 11.2 µM (active).
COc1ccccc1C(=O)NC(=S)N1CCCc2ccccc21 was tested, and the “activity, negative = inhibition” value was 14.7%.
For COc1ccc(NS(=O)(=O)c2ccc(NC(=O)c3cnn4c(C(F)F)cc(-c5ccc(C)cc5)nc34)cc2)cc1, the AC50 was 1.26 µM (active).
For O=S(=O)(NC1CCN(Cc2ccccc2)CC1)c1cccc2cccnc12, the AC50 was 15.8 µM (active).
In the case of O=c1cnc2cnc(Oc3ccccc3)nc2n1CCc1ccccc1, the “activity, negative = inhibition” value is reported as -22.3%.
For CS(=O)(=O)Nc1cccc(-c2cncnc2-n2ccnc2)c1, the AC50 was 7.94 µM (active).
Work on CCOc1ccc(C(=O)Nc2ccccc2N2CCCC2)cc1 yielded an activity, negative = inhibition of -11.9% [at 2.29 µM].
